The nature of experiment [1]: qHTS assay to identify small molecule antagonists of the peroxisome proliferator-activated receptor delta (PPARd) signaling pathway - cell viability counter screen (AID 743213; active = well fitted curve in the direction sought with a large enough effect in the repeat runs; an effect the other way counts as inactive or inconclusive; note: nearly all actives have a fitted effect of over 50% in size). The method in brief:
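In this counter screen, HEK293H cells carrying a UAS-beta-lactamase reporter are co-treated with test compounds and 300 nM L165041 (final) for 17 h at 37 C; cell viability is quantified by CellTiter-Glo luminescence.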
(qHTS replaces the single test concentration by a dilution series.)

Experiment [2] addresses Peroxisome proliferator-activated receptor delta (Homo sapiens) (UniProt Q03181). Nature of the experiment: qHTS assay to identify small molecule antagonists of the peroxisome proliferator-activated receptor delta (PPARd) signaling pathway (AID 743215; active = well fitted inhibition curve with a large enough effect in the signal ratio in the repeat runs, not every such curve was filed as active; the % refers to the signal ratio;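 note: cells stimulated with agonist L165041 at 300 nM final during compound exposure; series mostly up to about 62 µM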). The method, boiled down: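 Inhibition of L165041-driven (300 nM final) PPARd signaling is scored in HEK293H UAS-bla cells. Exposure lasts 17 h at 37 C; beta-lactamase activity is then read by FRET substrate fluorescence after 2 h at room temperature.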

For experiment [3], the target named is Bile acid receptor (Homo sapiens) (UniProt Q96RI1). Nature of the experiment: qHTS assay to identify small molecule antagonists of the farnesoid-X-receptor (FXR) signaling pathway (AID 743217; active = well fitted inhibition curve with a large enough effect in the signal ratio in the repeat runs, not every such curve was filed as active; the % refers to the signal ratio). The method, boiled down:
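Antagonist mode against 50 uM (final) chenodeoxycholic acid stimulation in FXR-bla HEK 293T cells, 16 h at 37 °C. Inhibition detected as reduced beta-lactamase activity via LiveBLAzer B/G FRET fluorescence after 2 h at room temperature.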

Experiment [4] can be described thus: qHTS assay to identify small molecule agonists of the farnesoid-X-receptor (FXR) signaling pathway - cell viability counter screen (AID 743218; active = well fitted curve in the direction sought with a large enough effect in the repeat runs; an effect the other way counts as inactive or inconclusive; note: nearly all actives have a fitted effect of over 45% in size). The method, boiled down: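 Cytotoxicity counter-screen run in parallel, same wells: FXR-UAS-bla HEK 293T cells dosed 16 h at 37 C, viability read by CellTiter-Glo luminescence after 30 min at room temperature.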
Experiment [5] has as its target Bile acid receptor (Homo sapiens) (UniProt Q96RI1). The experiment in a line: qHTS assay to identify small molecule agonists of the farnesoid-X-receptor (FXR) signaling pathway (AID 743220; active = well fitted activation curve with a large enough effect in the signal ratio in the repeat runs, not every such curve was filed as active; the % refers to the signal ratio). The method, boiled down: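 Beta-lactamase reporter under UAS control in GeneBLAzer FXR HEK 293T cells (5000/well) measured with LiveBLAzer FRET substrate after 2 h at room temperature. Compound exposure lasted 16 h at 37C.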

A short description of experiment [6]: qHTS assay to identify small molecule antagonists of the farnesoid-X-receptor (FXR) signaling pathway - cell viability counter screen (AID 743221; active = well fitted cell-killing curve with a large enough effect in the repeat runs, not every such curve was filed as active; note: nearly all actives have a fitted effect of over 50% in size). The method in brief: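 CellTiter-Glo, 30 min RT, luminescence; same wells as the LiveBLAzer FRET read. Cells: FXR-UAS-bla HEK 293T. Treatment: compound with chenodeoxycholic acid 50 uM final, 16 h at 37 C.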
The target of experiment [7] is Vitamin D3 receptor (Homo sapiens) (UniProt P11473). Nature of the experiment: qHTS assay to identify small molecule agonists of the vitamin D receptor (VDR) signaling pathway (AID 743222). The method, boiled down: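 Quantitative HTS agonist-mode screen: compounds in DMSO were pin-transferred onto VDR-bla cells and incubated 16 h at 37C, 5% CO2. Reporter activity was detected with LiveBLAzer B/G FRET substrate after 2 h at room temperature.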

A short description of experiment [8]: qHTS assay to identify small molecule agonists of the vitamin D receptor (VDR) signaling pathway - cell viability counter screen (AID 743224; active = well fitted curve in the direction sought with a large enough effect in the repeat runs; an effect the other way counts as inactive or inconclusive; note: series mostly up to about 63 µM; nearly all actives have a fitted effect of over 50% in size). The method in brief:
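Viability is measured in the same wells as the VDR-bla reporter assay: after 16 h compound treatment and 2 h substrate loading, CellTiter-Glo is added and luminescence read 30 min later.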

Experiment [9] is described as follows: qHTS assay to identify small molecule antagonists of the vitamin D receptor (VDR) signaling pathway - cell viability counter screen (AID 743225; active = well fitted curve in the direction sought with a large enough effect in the repeat runs; an effect the other way counts as inactive or inconclusive; note: nearly all actives have a fitted effect of over 50% in size). The method in brief:
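Cytotoxicity toward the VDR-bla HEK 293T line was scored by ATP-based CellTiter-Glo luminescence, read in the wells already used for the beta-lactamase readout after 16 h compound treatment under 3 nM 1-alpha,25-dihydroxyvitamin D3 stimulation.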

Experiment [10] can be described thus: qHTS assay to identify small molecule agonists of the NFkB signaling pathway (AID 1159509; active = well fitted curve in the direction sought with a large enough effect in the signal ratio in the repeat runs, not every such curve was filed as active; the % refers to the signal ratio; note: series mostly up to about 61 µM). The method, boiled down: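 ME-180 NFkB-bla, 2,000 cells/well, overnight plating; cpd pinned in DMSO, 5 h 37 C; B/G FRET substrate 1.5 h RT; ex 405, em 460/530 nm.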
Experiment [11] in a line: qHTS assay to identify small molecule agonists of the NFkB signaling pathway - cell viability counter screen (AID 1159515). Note: series mostly up to about 61 µM; nearly all actives have a fitted effect of over 55% in size. The method, boiled down: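 Multiplexed viability readout: after the 5 hr compound exposure and 1.5 hr FRET substrate step, CellTiter-Glo reagent went into the same NFkB-bla ME-180 wells; ATP luminescence was measured after 30 min at room temperature.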

Experiment [12] is described as follows: qHTS assay to identify small molecule agonists of the endoplasmic reticulum stress response signaling pathway (AID 1159516; active = well fitted activation curve with a large enough effect in the signal ratio in the repeat runs, not every such curve was filed as active; the % refers to the signal ratio). The method in brief: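 Tox21 10K library screened in quantitative HTS format on ESRE-bla HeLa cells, a beta-lactamase reporter under ER stress response element control; 5 hr treatment, FRET read.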
A short description of experiment [13]: qHTS assay to identify small molecule agonists of the endoplasmic reticulum stress response signaling pathway - cell viability counter screen (AID 1159517). The method in brief:
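ESRE-bla HeLa cells, 1,500 per well, seeded overnight then treated with compounds for 5 hr at 37 C. After the beta-lactamase read, viability in the same wells is measured by CellTiter-Glo luminescence after 30 min at room temperature.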

Experiment [14] can be described thus: qHTS assay to identify small molecule antagonists of the retinoid-related orphan receptor gamma (ROR-gamma) signaling pathway - cell viability counter screen (AID 1159520; active = well fitted curve in the direction sought with a large enough effect in the repeat runs; an effect the other way counts as inactive or inconclusive; note: nearly all actives have a fitted effect of over 50% in size). The method in brief:
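Tet-on ROR gamma CHO cells were given compounds for 2 hr, then doxycycline hyclate at 1 uM final, and incubated 16 hr at 37 C. Viability was measured as ATP content by CellTiter-Glo luminescence.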

For experiment [15], the target named is Nuclear receptor ROR-gamma (Homo sapiens) (UniProt P51449). The experiment in a line: qHTS assay to identify small molecule antagonists of the retinoid-related orphan receptor gamma (ROR-gamma) signaling pathway (AID 1159521; active = well fitted curve in the direction sought with a large enough effect in the repeat runs; an effect the other way counts as inactive or inconclusive; note: nearly all actives have a fitted effect of over 50% in size; note: potency is the fitted concentration of half-maximal effect). The method in brief: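 Readout: ONE-Glo luciferase luminescence, 30 min at room temperature. System: Tet-on RORγ CHO, RORE-LUC. Sequence: compound 2 h, doxycycline 1 uM final, 16 h at 37 C.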

Experiment [16] is described as follows: qHTS assay to identify small molecule agonists of the AP-1 signaling pathway - cell viability counter screen (AID 1159525). Note: nearly all actives have a fitted effect of over 55% in size. The method in brief: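 AP-1-bla ME-180 cells in Opti-MEM with 0.5% dialyzed FBS, compound exposure 5 h at 37 C in 15-point titration. Viability read in the same wells as ATP content by CellTiter-Glo luminescence, normalised to tetra-n-octylammonium bromide and DMSO controls.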

A short description of experiment [17]: qHTS assay to identify small molecule agonists of the AP-1 signaling pathway (AID 1159526).
For experiment [18], the target named is Retinoic acid receptor RXR-alpha (Homo sapiens) (UniProt P19793). The experiment in a line: qHTS assay to identify small molecule agonists of the RXR signaling pathway (AID 1159527). Note: nearly all actives have a fitted effect of over 35% in size. The method in brief: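 Reporter activation is measured as beta-lactamase activity via FRET substrate cleavage (emission 460/530 nm) in HEK 293T cells expressing an RXR-alpha-driven bla construct, following 16 hr compound exposure at 37 C.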

In experiment [19] the target is Peroxisome proliferator-activated receptor delta (Homo sapiens) (UniProt Q03181). Nature of the experiment: qHTS assay to identify small molecule agonists of the peroxisome proliferator-activated receptor delta (PPARd) signaling pathway (AID 743212). The method, boiled down:
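GeneBLAzer UAS-bla HEK293H cells carrying a PPARδ construct were exposed to compounds at 37 °C. Beta-lactamase activity was read by FRET fluorescence after 2 h at room temperature with LiveBLAzer B/G substrate.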

For experiment [20], the target named is Vitamin D3 receptor (Homo sapiens) (UniProt P11473). The experiment in a line: qHTS assay to identify small molecule antagonists of the vitamin D receptor (VDR) signaling pathway (AID 743223; active = well fitted inhibition curve with a large enough effect in the signal ratio in the repeat runs, not every such curve was filed as active; the % refers to the signal ratio). The method, boiled down:
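After VDR-bla cells are plated and left 4 h at 37C, DMSO-dissolved compounds and 3 nM (final) calcitriol agonist are added. Incubation continues 16 h at 37C; FRET beta-lactamase substrate then develops 2 h at room temperature.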

Records with an inconclusive call do not appear. The source made the active and inactive calls. Unless noted, calls come from the whole dose curve.

Sequence of Vitamin D3 receptor (Homo sapiens) (P11473 whole entry, looked up): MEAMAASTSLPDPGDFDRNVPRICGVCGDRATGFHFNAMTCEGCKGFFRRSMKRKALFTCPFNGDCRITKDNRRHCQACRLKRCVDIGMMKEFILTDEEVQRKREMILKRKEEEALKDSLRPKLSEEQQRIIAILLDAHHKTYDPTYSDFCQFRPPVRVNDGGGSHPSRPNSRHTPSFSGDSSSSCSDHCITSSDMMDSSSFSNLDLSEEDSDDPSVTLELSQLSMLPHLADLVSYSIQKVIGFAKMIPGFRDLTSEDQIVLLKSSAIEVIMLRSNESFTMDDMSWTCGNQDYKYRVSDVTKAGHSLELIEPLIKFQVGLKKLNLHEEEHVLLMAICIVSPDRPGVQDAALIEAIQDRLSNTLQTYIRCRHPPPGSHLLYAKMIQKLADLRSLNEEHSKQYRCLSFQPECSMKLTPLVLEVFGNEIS
Sequence of Peroxisome proliferator-activated receptor delta (Homo sapiens) (Q03181 whole entry, looked up): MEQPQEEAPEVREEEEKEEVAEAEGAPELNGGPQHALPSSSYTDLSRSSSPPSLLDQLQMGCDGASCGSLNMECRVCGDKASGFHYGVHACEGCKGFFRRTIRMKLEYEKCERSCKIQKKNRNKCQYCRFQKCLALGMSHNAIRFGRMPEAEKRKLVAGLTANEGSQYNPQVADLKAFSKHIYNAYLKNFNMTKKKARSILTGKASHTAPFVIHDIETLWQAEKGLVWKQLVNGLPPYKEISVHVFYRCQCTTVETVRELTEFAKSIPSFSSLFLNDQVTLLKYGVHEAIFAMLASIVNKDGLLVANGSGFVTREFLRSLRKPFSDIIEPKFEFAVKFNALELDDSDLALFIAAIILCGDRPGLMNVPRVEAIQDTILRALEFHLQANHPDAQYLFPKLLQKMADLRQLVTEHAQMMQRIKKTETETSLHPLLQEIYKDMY
Sequence of Retinoic acid receptor RXR-alpha (Homo sapiens) (P19793 whole entry, looked up): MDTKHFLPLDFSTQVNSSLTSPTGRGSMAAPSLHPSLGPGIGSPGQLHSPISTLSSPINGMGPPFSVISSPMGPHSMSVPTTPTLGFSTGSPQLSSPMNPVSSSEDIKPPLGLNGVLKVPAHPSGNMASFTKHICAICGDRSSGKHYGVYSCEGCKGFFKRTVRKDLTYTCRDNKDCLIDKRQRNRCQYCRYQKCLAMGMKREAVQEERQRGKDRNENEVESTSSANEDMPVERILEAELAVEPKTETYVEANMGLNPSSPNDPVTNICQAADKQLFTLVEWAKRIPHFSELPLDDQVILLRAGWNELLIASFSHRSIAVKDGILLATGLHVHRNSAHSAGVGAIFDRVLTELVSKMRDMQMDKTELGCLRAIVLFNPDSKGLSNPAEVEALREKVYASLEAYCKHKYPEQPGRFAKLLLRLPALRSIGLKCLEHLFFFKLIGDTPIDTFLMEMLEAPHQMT
Sequence of Bile acid receptor (Homo sapiens) (Q96RI1 whole entry, looked up): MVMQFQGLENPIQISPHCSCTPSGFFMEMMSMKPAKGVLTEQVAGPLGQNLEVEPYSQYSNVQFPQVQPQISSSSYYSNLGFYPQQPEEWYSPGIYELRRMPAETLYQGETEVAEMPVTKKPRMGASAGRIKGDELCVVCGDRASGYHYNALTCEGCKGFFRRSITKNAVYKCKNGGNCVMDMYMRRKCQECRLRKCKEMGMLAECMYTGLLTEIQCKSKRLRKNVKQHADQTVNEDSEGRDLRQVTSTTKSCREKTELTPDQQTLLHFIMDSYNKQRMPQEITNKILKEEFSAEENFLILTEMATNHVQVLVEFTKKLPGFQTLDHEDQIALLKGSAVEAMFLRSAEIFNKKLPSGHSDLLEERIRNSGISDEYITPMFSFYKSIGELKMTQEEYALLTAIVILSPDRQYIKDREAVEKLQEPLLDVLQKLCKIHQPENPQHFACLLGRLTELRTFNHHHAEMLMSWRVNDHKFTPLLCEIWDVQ

On to `CCC(Cl)[N+](=O)[O-]` (stereo not given), for which the compound was classed as inactive in experiment [1], in experiment [2], in experiment [5], in experiment [6], in experiment [7] and in experiment [9]. Besides, the call in experiment [10], in experiment [11], in experiment [12] and in experiment [17] was inactive. Moreover, the Potency entry in experiment [3], in experiment [4], in [8], in experiment [13], in experiment [14] and in experiment [15] was “inactive” in each case. The Potency entry in experiment [16] and in experiment [18] was “inactive” in each case.
Regarding `N#CC(O)c1ccccc1` (stereo not given), the result in experiment [19], in [1], in experiment [2], in [5], in experiment [6] and in experiment [7] was inactive. Moreover, the compound was called inactive in experiment [9], in experiment [10], in experiment [11], in experiment [12] and in experiment [17]. Besides, the Potency result in [3], in experiment [4], in experiment [8], in experiment [13], in experiment [14] and in [15] was “inactive” throughout. The Potency entry in experiment [16] is “inactive”.
Turning to `O=[N+]([O-])c1cc(Cl)c(Cl)c(Cl)c1`, the compound was classed as inactive in [19], in experiment [1], in experiment [2], in experiment [5], in experiment [6] and in experiment [7]. Further, the compound was classed as inactive in experiment [20], in experiment [9], in [10], in experiment [11], in [12] and in experiment [17]. The Potency result in [3], in [8], in [13], in experiment [14], in [15] and in [16] was “inactive” throughout. Also, the Potency entry in experiment [18] was “inactive”.
`CCCCCCI`: the call in experiment [19], in experiment [1], in [2], in experiment [5], in [6] and in [9] was inactive. The compound was called inactive in [10], in [11], in experiment [12] and in experiment [17]. Also, the Potency result in experiment [8], in [13], in experiment [14], in experiment [15], in [16] and in experiment [18] was “inactive” in each case.
With `c1cc2c(c(N3CCNCC3)c1)OCCO2`, the outcome in [1], in [2], in experiment [6], in experiment [7], in [20] and in experiment [9] was inactive. The compound was called inactive in [10], in experiment [11], in experiment [12] and in experiment [17]. The Potency result in experiment [4], in [8], in experiment [13], in experiment [14], in [15] and in [18] was “inactive” throughout.
Turning to `O=c1oc2ccccc2c(O)c1C1CCCc2ccccc21` (stereo not given), the compound was called inactive in experiment [19], in experiment [1], in [2], in [6], in [7] and in experiment [9]. Besides, the compound was classed as inactive in experiment [10], in experiment [11], in [12] and in experiment [17]. Further, the Potency result in [8], in [13], in [14] and in experiment [16] was “inactive” each time. In [15], the Potency was 48.6 µM (active).
Turning to `CCOP(=S)(OCC)Oc1nc(Cl)n(C(C)C)n1`, the call in [6], in experiment [7], in experiment [20], in experiment [10], in [11] and in experiment [12] was inactive. Moreover, in [17], the result was inactive. Further, the Potency entry in [8], in experiment [13], in [14], in experiment [15] and in experiment [16] was “inactive” in each case.
As to `N#CCBr`, the call in experiment [1], in [5], in experiment [6], in experiment [7], in experiment [9] and in [10] was inactive. Besides, the outcome in [11], in [12] and in experiment [17] was inactive. Also, the Potency entry in [4], in [8], in experiment [13], in [14], in experiment [15] and in experiment [16] was “inactive” each time.
On to `COC(=O)COc1ccc(Cl)cc1Cl`, for which the call in experiment [19], in experiment [1], in experiment [2], in [7], in experiment [20] and in experiment [9] was inactive. The result in experiment [10], in [11], in experiment [12] and in experiment [17] was inactive. In addition, the Potency entry in experiment [4], in experiment [8], in experiment [13], in experiment [14], in experiment [15] and in experiment [18] was “inactive” each time.

The values are drawn from PubChem BioAssay (Tox21).
